Measured values as given in PubChem BioAssay (NCATS).
Inconclusive results are not listed. Active and inactive are the calls of the source. Unless noted, the call rests on the fitted dose curve.

How the values were obtained:
[1] = qHTS for Inhibitors of the Functional Ribonucleoprotein Complex (vRNP) of Lassa (LASV) Arenavirus: LASV Primary Screen - GLuc reporter signal (AID 1347082; calls by dose curve; tested in HEK293 reporter line; further: nearly all actives have a fitted effect of over 60% in size)
[2] = qHTS for Inhibitors of the Functional Ribonucleoprotein Complex (vRNP) of Lassa (LASV) Arenavirus: Viability assay - alamar blue signal for LASV Primary Screen (AID 1347083; calls by dose curve; tested in HEK293 reporter line; further: nearly all actives have a fitted effect of over 80% in size)
[3] = qHTS for Inhibitors of the Functional Ribonucleoprotein Complex (vRNP) of Lymphocytic Choriomeningitis Arenaviruses (LCMV): Viability assay - alamar blue signal for LCMV Primary Screen (AID 1347085; calls by dose curve; tested in HEK293 reporter line; further: nearly all actives have a fitted effect of over 80% in size)
[4] = biological target: Nucleoprotein (Lymphocytic choriomeningitis virus (strain Armstrong)) (UniProt P09992); test: qHTS for Inhibitors of the Functional Ribonucleoprotein Complex (vRNP) of Lymphocytic Choriomeningitis Arenaviruses (LCMV): LCMV Primary Screen - GLuc reporter signal (AID 1347086); further: nearly all actives have a fitted effect of over 70% in size
Sequence of Nucleoprotein (Lymphocytic choriomeningitis virus (strain Armstrong)) (P09992 whole entry, looked up): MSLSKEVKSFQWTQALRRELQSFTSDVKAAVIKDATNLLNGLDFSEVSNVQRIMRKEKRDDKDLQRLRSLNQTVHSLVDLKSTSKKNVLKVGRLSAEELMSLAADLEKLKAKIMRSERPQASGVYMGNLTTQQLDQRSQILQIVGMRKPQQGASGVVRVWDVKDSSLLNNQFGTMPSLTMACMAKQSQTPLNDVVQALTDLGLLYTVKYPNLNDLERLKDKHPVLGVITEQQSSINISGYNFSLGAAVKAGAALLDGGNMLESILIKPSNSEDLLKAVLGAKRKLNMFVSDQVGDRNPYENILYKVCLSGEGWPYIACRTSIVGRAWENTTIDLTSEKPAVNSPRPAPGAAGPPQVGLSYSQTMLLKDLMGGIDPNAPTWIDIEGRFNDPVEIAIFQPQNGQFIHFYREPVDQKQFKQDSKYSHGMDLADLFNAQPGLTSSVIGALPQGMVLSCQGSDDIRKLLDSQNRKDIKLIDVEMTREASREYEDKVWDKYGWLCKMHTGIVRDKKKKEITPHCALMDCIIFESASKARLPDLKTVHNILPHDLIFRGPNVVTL
Further: series mostly up to about 57 µM.
On the % scale 0 is the no-effect control and ±100 the full control effect.

Cc1cnc(NC(=O)C2=C(O)c3ccccc3S(=O)(=O)N2C)s1
inactive: Potency [1] | Potency [2] | Potency [3] | Potency [4]

NC(=O)CC[C@@H]1NC(=O)[C@H](Cc2ccccc2)NC(=O)[C@H](Cc2ccc(O)cc2)NC(=O)CCSSC[C@@H](C(=O)N2CCC[C@H]2C(=O)N[C@@H](CCCN=C(N)N)C(=O)NCC(N)=O)NC(=O)[C@H](CC(N)=O)NC1=O
inactive: Potency [1] | Potency [2] | Potency [3] | Potency [4]

Nc1ccc(C(=O)Oc2ccccc2)c(O)c1
inactive: Potency [1] | Potency [2] | Potency [3] | Potency [4]

Cc1cc2cc3c(C)cc(=O)oc3c(C)c2o1
inactive: Potency [1] | Potency [2] | Potency [3] | Potency [4]

N#CSCC(=O)O
inactive: Potency [1] | Potency [2] | Potency [3] | Potency [4]

Cc1cc(C)c(NC(=O)CN(CC(=O)O)CC(=O)O)c(C)c1Br
inactive: Potency [1] | Potency [2] | Potency [3] | Potency [4]

O=S(=O)(O)c1cc(I)c(O)c2ncccc12
inactive: Potency [1] | Potency [2] | Potency [3] | Potency [4]

CN1CCN(C(=O)C2CCCCC2)CC1
inactive: Potency [1] | Potency [2] | Potency [3] | Potency [4]

CC(=O)c1cc2ccccc2s1
inactive: Potency [1] | Potency [2] | Potency [3] | Potency [4]

N[C@@H](COP(=O)(O)O)C(=O)O
inactive: Potency [1] | Potency [2] | Potency [3] | Potency [4]

Cc1onc(-c2c(Cl)cccc2Cl)c1C(=O)Cl
inactive: Potency [1] | Potency [2] | Potency [3] | Potency [4]

CC(=O)Nc1ccc(OC(=O)c2ccccc2OC(C)=O)cc1
inactive: Potency [1] | Potency [2] | Potency [3] | Potency [4]

CCCOC(=O)c1ccccc1
inactive: Potency [1] | Potency [2] | Potency [3] | Potency [4]

CC1(C)O[C@H]2CC(=O)OC[C@]23[C@H]2CC[C@@]4(C)[C@H](c5ccoc5)OC(=O)[C@H]5O[C@]54[C@]2(C)C(=O)C[C@@H]13
inactive: Potency [1] | Potency [2] | Potency [3] | Potency [4]

COC(=O)c1cc(Cl)ccc1OC
inactive: Potency [1] | Potency [2] | Potency [3] | Potency [4]

CCOc1ccc(NC(=O)CC(C)O)cc1 (stereo not given)
inactive: Potency [1] | Potency [2] | Potency [3] | Potency [4]

CCOC(=O)Oc1ccc(CCNC(=O)[C@H](CCSC)NC(C)=O)cc1OC(=O)OCC
inactive: Potency [1] | Potency [2] | Potency [3] | Potency [4]

COc1cc(O)cc(O)c1
inactive: Potency [1] | Potency [2] | Potency [3] | Potency [4]

COc1ccc(C(=O)N2CCN(CC(=O)N3CCOCC3)CC2)cc1
inactive: Potency [1] | Potency [2] | Potency [3] | Potency [4]

CC(=O)Nc1ccccc1
inactive: Potency [1] | Potency [2] | Potency [3] | Potency [4]

CC(C)C(=O)Nc1cccc(C(F)(F)F)c1
inactive: Potency [1] | Potency [2] | Potency [3] | Potency [4]

COc1ccc(C(=O)c2ccccc2)c(O)c1
inactive: Potency [1] | Potency [2] | Potency [3] | Potency [4]

Cn1c(=O)c2[nH]c(Br)nc2n(C)c1=O
inactive: Potency [1] | Potency [2] | Potency [3] | Potency [4]

C/C(=N\O)c1ccc(OCC(=O)N2CCCCC2)cc1
inactive: Potency [1] | Potency [2] | Potency [3] | Potency [4]

CC(=O)OCC(=O)[C@@]1(O)[C@H](OC(C)=O)C[C@H]2[C@@H]3CCC4=CC(=O)C=C[C@]4(C)[C@@]3(F)[C@@H](O)C[C@@]21C
inactive: Potency [1] | Potency [2] | Potency [3] | Potency [4]

Oc1ccccc1
inactive: Potency [1] | Potency [2] | Potency [3] | Potency [4]

N#CCC(=O)NN
inactive: Potency [1] | Potency [2] | Potency [3] | Potency [4]

CCO/C([O-])=N/c1c[n+](N2CCOCC2)no1
inactive: Potency [1] | Potency [2] | Potency [3] | Potency [4]

NS(=O)(=O)c1ccc(Cl)c(S(N)(=O)=O)c1
inactive: Potency [1] | Potency [2] | Potency [3] | Potency [4]

NCCNCCNCCNCCN
inactive: activity change, negative = inhibition [1] -3.37% [at 11.5 µM] | activity change, negative = reduced viability [2] 1.27% [at 11.5 µM] | activity change, negative = lower viability [3] 2.19% [at 11.5 µM] | activity change, negative = inhibition [4] -1.94% [at 11.5 µM]

NC(=O)N1c2ccccc2C=Cc2ccccc21
inactive: Potency [1] | Potency [2] | Potency [3] | Potency [4]

Cc1ccccc1N1CCN(CCc2nnc3n2CCCC3)CC1
inactive: Potency [1] | Potency [2] | Potency [3] | Potency [4]

CNNCc1ccc(C(=O)NC(C)C)cc1
inactive: Potency [1] | Potency [2] | Potency [3] | Potency [4]

CO[C@@H]1[C@@H](OC(N)=O)[C@@H](O)[C@H](Oc2ccc3c(O)c(NC(=O)c4ccc(O)c(CC=C(C)C)c4)c(=O)oc3c2C)OC1(C)C
inactive: Potency [1] | Potency [2] | Potency [3] | Potency [4]

CC(C)c1ccc2oc3nc(N)c(C(=O)O)cc3c(=O)c2c1
inactive: Potency [1] | Potency [2] | Potency [3] | Potency [4]

CCCCCCCC(=O)OCC(COC(=O)CCCCCCC)OC(=O)CCCCCCC
inactive: Potency [1] | Potency [2] | Potency [3] | Potency [4]

CC(=O)[C@H]1CC[C@H]2[C@@H]3C[C@H](C)C4=CC(=O)CC[C@]4(C)[C@H]3[C@@H](O)C[C@]12C
inactive: Potency [1] | Potency [2] | Potency [3] | Potency [4]

Cc1ccc(-c2ncc(Cl)cc2-c2ccc(S(C)(=O)=O)cc2)cn1
inactive: Potency [1] | Potency [2] | Potency [3] | Potency [4]

COCCc1ccccn1
inactive: Potency [1] | Potency [2] | Potency [3] | Potency [4]

C[N+](C)(CCOc1ccccc1)Cc1cccs1
inactive: Potency [1] | Potency [2] | Potency [3] | Potency [4]

CCCCOC(=O)c1ccc(O)cc1
inactive: Potency [1] | Potency [2] | Potency [3] | Potency [4]

O=C(CCOCCOCCOCCOCCC(=O)Nc1c(I)cc(I)c(C(=O)O)c1I)Nc1c(I)cc(I)c(C(=O)O)c1I
inactive: Potency [1] | Potency [2] | Potency [3] | Potency [4]

Cc1cccc(C(=O)O)c1O
inactive: Potency [1] | Potency [2] | Potency [3] | Potency [4]

CCOC(=O)NNc1ccc(N(CC)CC(C)O)nn1 (stereo not given)
inactive: Potency [1] | Potency [2] | Potency [3] | Potency [4]

CCO[C@H](Cc1ccc(OCCc2ccc(OS(C)(=O)=O)cc2)cc1)C(=O)O
inactive: Potency [1] | Potency [2] | Potency [3] | Potency [4]

CC1CCN(CCCC(=O)c2ccc(F)cc2)CC1
inactive: Potency [1] | Potency [2] | Potency [3] | Potency [4]

CC(C)(C)CC(C)(C)c1ccc(O)c(-n2nc3ccccc3n2)c1
inactive: Potency [1] | Potency [2] | Potency [3] | Potency [4]

Cc1ccc(C(C)C)c(O)c1
inactive: Potency [1] | Potency [2] | Potency [3] | Potency [4]

CC(=O)SCC(CC(=O)c1ccc(C)cc1)C(=O)O (stereo not given)
inactive: Potency [1] | Potency [2] | Potency [3] | Potency [4]

CCC(=O)c1c(O)cc(O)cc1O
inactive: Potency [1] | Potency [2] | Potency [3] | Potency [4]

CCN1CC(CCN2CCOCC2)C(c2ccccc2)(c2ccccc2)C1=O (stereo not given)
inactive: Potency [1] | Potency [2] | Potency [3] | Potency [4]

NCCCCCC(=O)O
inactive: Potency [1] | Potency [2] | Potency [3] | Potency [4]

CC(=O)OC(C)OC(=O)C(C)c1ccc(-c2ccccc2)c(F)c1 (stereo not given)
inactive: Potency [1] | Potency [2] | Potency [3] | Potency [4]

CC(CN(C)C)C(C)(O)Cc1ccc(Cl)cc1 (stereo not given)
inactive: Potency [1] | Potency [2] | Potency [3] | Potency [4]

O=C1c2c(O)cccc2Cc2cccc(O)c21
inactive: Potency [1] | Potency [2] | Potency [3] | Potency [4]

O=C(O)CCCCCCCC(=O)O
inactive: Potency [1] | Potency [2] | Potency [3] | Potency [4]

NC(=O)c1cc[n+](CC2=C(C(=O)[O-])N3C(=O)[C@@H](NC(=O)Cc4cccs4)[C@H]3SC2)cc1
inactive: Potency [1] | Potency [2] | Potency [3] | Potency [4]

CN1CCN(CC(=O)N2c3ccccc3C(=O)Nc3cccnc32)CC1
inactive: Potency [1] | Potency [2] | Potency [3] | Potency [4]

CC[N+](CC)(CC)CCOc1cccc(OCC[N+](CC)(CC)CC)c1OCC[N+](CC)(CC)CC
inactive: Potency [1] | Potency [2] | Potency [3] | Potency [4]

NS(=O)(=O)c1cc(-c2nn[nH]n2)c(NCc2cccs2)cc1Cl
inactive: Potency [1] | Potency [2] | Potency [3] | Potency [4]
